Assay results as given in PubChem BioAssay.
Unmarked numbers belong to inactive results. How the calls were made is not given here.

The compounds below were run against Pantothenate synthetase (Mycobacterium tuberculosis (strain ATCC 25618 / H37Rv)) (UniProt P9WIL5) (assay: Coupled enzyme confirmation of inhibitors against recombinant Mtb PanC (AID 375;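 further: 0% = full reaction with vehicle and 100% = no enzyme background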)). Details: coupled enzyme assay; at 10 µM, active compounds read high.
Sequence of Pantothenate synthetase (Mycobacterium tuberculosis (strain ATCC 25618 / H37Rv)) (P9WIL5 whole entry, looked up): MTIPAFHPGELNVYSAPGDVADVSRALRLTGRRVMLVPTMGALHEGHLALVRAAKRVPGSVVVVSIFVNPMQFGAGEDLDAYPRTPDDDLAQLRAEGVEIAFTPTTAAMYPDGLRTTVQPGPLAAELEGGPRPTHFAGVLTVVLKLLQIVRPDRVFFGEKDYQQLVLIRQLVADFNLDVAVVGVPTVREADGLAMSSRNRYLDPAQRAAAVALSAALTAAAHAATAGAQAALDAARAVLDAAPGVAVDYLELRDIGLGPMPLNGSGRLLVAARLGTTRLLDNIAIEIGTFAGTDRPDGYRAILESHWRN

SMILES | inhibition
CCOC(=O)C1=C(C)NC(=O)NC1c1ccc(OCCO)c(OC)c1 (stereo not drawn) | 0%
O=C(CN1CCCN(S(=O)(=O)c2ccc(Br)cc2)CC1)Nc1ccc2cn[nH]c2c1 | 0%
Cc1ccc(-c2[nH]nc3c2C(c2ccoc2)C(C#N)=C(N)O3)cc1C (stereo not drawn) | 0%
CCc1nnc(NC(=O)CCC(=O)Nc2ccccc2)s1 | 4%
CC1(C)CC(=O)C(C(=O)CCCCC(=O)C2C(=O)CC(C)(C)CC2=O)C(=O)C1 | 0%
CCCN1CCC(NC(=O)Nc2ccc(OC)c(OC)c2)CC1 | 0%
CCNS(=O)(=O)c1c(C)cc(N2CCCC2=O)cc1C | 6%
CC(=O)N1C(=O)C2(Nc3ccccc3N2)c2ccccc21 | 1%
O=C(Nc1ccccn1)N1CCOCC1 | 4%
O=C(Nc1ccc2oc(=O)ccc2c1)c1cccnc1 | 0%
COc1c2occc2c(OC)c2c(=O)cc(C)oc12 | 8%
Cc1cc(S(=O)(=O)N(Cc2ccccc2)Cc2ccc(N(C)C)cc2)ccc1-n1cnnn1 | 0%
CCn1cc(C(=O)O)c(=O)c2cnc(N3CCNCC3)nc21 | 1%
CCCc1nnc(SCC(=O)N2CCOCC2)n1Cc1ccco1 | 0%
O=C(CN(Cc1cccs1)C(=O)CNS(=O)(=O)c1ccccc1)NCc1ccco1 | 3%
COc1ccc(/C=C/C(=O)Nc2ccccc2C(=O)O)cc1OC | 0%
CCn1cnc2cc(NCc3cccc(OC)c3O)ccc21 | 12%
CCc1nnc(NC(=O)C2CCCN2S(=O)(=O)c2ccc(C)cc2)s1 (stereo not drawn) | 2%
